Bioassay records: PubChem, National Center for Advancing Translational Sciences (NCATS)
An excerpt weighted towards active compounds, which were near 7.8% of everything screened.
TSHR agonist – qHTS Assay for Agonists of the Thyroid Stimulating Hormone Receptor. 73,000 compounds, 0.48% hits. Thyrotropin receptor (Homo sapiens), P16473. Potency, µM (doses to about 57.1 µM), actives largely listed as activators. HEK293-CNG-TSHR cells (CNG channel as cAMP sensor), membrane potential dye, cAMP. AID 926, 2007; active = well fitted activation curve with a large enough effect in the main read-out, with a control signal flat, not every such curve was filed as active; inconclusive = small, poorly fitted or top-dose-only effect, or a change in a side signal; inactive = no such curve, though single readings can be large or run the other way; reference of the percent scale not stated here;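 also: the control signal comes from parental cells without the receptor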
Target sequence (P16473 whole entry, looked up): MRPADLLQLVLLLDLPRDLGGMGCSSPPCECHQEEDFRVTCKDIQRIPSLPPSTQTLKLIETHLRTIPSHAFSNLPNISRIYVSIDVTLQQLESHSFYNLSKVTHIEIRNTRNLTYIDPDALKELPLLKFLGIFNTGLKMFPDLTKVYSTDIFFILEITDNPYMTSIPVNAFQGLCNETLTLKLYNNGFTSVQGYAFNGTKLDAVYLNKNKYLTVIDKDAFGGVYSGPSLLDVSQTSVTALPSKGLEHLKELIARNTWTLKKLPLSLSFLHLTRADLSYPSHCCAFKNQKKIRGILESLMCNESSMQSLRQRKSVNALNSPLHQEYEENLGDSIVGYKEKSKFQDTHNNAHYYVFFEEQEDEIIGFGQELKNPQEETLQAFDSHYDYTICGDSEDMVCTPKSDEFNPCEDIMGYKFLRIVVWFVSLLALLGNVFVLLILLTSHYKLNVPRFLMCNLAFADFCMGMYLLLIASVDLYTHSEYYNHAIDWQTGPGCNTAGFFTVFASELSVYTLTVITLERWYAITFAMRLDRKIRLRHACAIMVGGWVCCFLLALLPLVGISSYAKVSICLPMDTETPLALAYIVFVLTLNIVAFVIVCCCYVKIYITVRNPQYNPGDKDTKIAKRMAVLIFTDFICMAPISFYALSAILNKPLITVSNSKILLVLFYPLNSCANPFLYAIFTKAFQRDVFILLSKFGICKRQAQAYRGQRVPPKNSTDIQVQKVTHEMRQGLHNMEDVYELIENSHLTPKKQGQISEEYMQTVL
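HEK 293 cells stably expressing TSHR and a modified CNG channel, with CNG-only parental cells as counterscreen, were preloaded 60 min at room temperature with membrane potential dye containing 100 uM RO 20-1724. Compound exposure was 30 min, and depolarization was read as fluorescence at 590 nm.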
Luciferase inh – qHTS Assay for Inhibitors of Firefly Luciferase. Luciferin 4-monooxygenase (Photinus pyralis), P08659. purified firefly luciferase, luminescence, 8 min. Potency, µM (top dose mostly 57.1 µM), usual class: inhibitors. 72,000 compounds, 2.2% hits; also: nearly all actives have a fitted effect of over 40% in size
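Titration-based qHTS; buffer 50 mM imidazole pH 7.2, 50 mM KCl, 7 mM MgCl2, 10 uM ATP, 0.01% Tween 20, 0.05% BSA; luciferase/luciferin detector mix added after compound; 8 min, ambient; luminescence.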
ALOX15 inhib – qHTS Assay for Inhibitors of 15-hLO (15-human lipoxygenase); AID 887, 2007; Potency, µM (highest dose often 57.1 µM), hits mostly inhibitors; 74,000 compounds, 1.4% hits; purified 15hLO-1, xylenol orange hydroperoxide absorbance; also: nearly all actives have a fitted effect of over 55% in size
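Readout: Fe(III)-xylenol orange absorbance, 573-to-405 nm ratio as reaction progress. Enzyme 40 nM purified human 15hLO-1, substrate 50 uM arachidonic acid, 6 min RT after 15 min compound preincubation; Hepes pH 7.5 buffer with Triton X-100.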
HEK293 cAMP cs – qHTS Assay for Agonists of the Thyroid Stimulating Hormone Receptor: Activators of Intracellular cAMP Concentrations in Parental HEK 293. parental HEK293 CNG cAMP sensor, membrane potential fluorescence. 73,000 compounds, 2.5% hits. Potency, µM (series often up to 57.1 µM), hits mostly activators; also: nearly all actives have a fitted effect of over 55% in size
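Parental HEK 293 cells stably expressing a modified CNG channel (no TSHR) report cAMP rise as membrane depolarization. Membrane potential dye with 100 uM RO 20-1724 was loaded for 60 min at room temperature, then compound added for 30 min; fluorescence read at 590 nm.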
PK Bst – Pyruvate Kinase; 51,000 compounds, 1.2% hits; purified pyruvate kinase, luminescence ATP production; ribose 5-phosphate activator present at AC10; Potency, µM; AID 361, 2006; in the data active = potency below about 11 µM; inconclusive = mostly about 12 µM to 25 µM;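 the screen sought inhibitors and activators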
Tau filament bind – qHTS Assay for Tau Filament Binding | 71,000 compounds, 2% hits | recombinant tau filaments, thioflavin S fluorescence, 15 h; filaments grown with octadecylsulfate alongside compound | Microtubule-associated protein tau (Homo sapiens), P10636 | Potency, µM (series often up to 57.1 µM);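 also: actives lower thioflavin S fluorescence by blocking filaments or displacing dye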
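Thioflavine S fluorescence (ex 450, em 510 nm) reports filaments formed from 1 uM human tau plus 30 uM ODS over 15 h at 37 C (10 mM HEPES pH 7.4, 100 mM NaCl, 5 mM DTT); compounds displacing dye or blocking filaments lower signal.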
A number is an active result; ! = a repeat was not active; [ ] = remark or other dose. Unless noted, calls follow the shape of the dose curve; as a rule, active = well fitted curve in the direction sought with a large enough effect; inconclusive = small, poorly fitted or top-dose-only effect, or another doubt; inactive = no such curve, though single readings can be large; an effect the other way counts as inactive or inconclusive.

CCCC[S@@](=N)(=O)CC[C@@H](N)C(=O)O was read as TSHR agonist inconclusive, Luciferase inh inactive, ALOX15 inhib inactive, HEK293 cAMP cs inconclusive and Tau filament bind inactive.
Screening CCOC(=O)c1cnc(-c2ccccc2)nc1N returned TSHR agonist inactive, Luciferase inh 20µM, ALOX15 inhib inactive, HEK293 cAMP cs inactive, PK Bst inactive and Tau filament bind inactive.
For O=C(NCc1cc(F)cc2c1OCCO2)[C@H]1C[C@@H]1[C@H](NP(=O)(c1ccccc1)c1ccccc1)c1ccccc1 the results were TSHR agonist inconclusive, HEK293 cAMP cs inconclusive and Tau filament bind inactive.
Screening Cc1ccc2nc3ccc(N4CCCC4)nn3c(=O)c2c1 returned TSHR agonist inactive, Luciferase inh inconclusive, ALOX15 inhib 25µM, HEK293 cAMP cs inactive, PK Bst inactive and Tau filament bind inactive.
COc1ccc(Cl)cc1N=Cc1c(O)cc(C)oc1=O was read as Luciferase inh inactive and PK Bst inactive.
CCOC(=O)C1=C(C)Nc2ncnn2C1c1ccc2c(c1)OCO2 (stereo not drawn) was read as TSHR agonist 3.16µM, Luciferase inh inactive, ALOX15 inhib inactive, HEK293 cAMP cs inactive, PK Bst inactive and Tau filament bind inactive.
CCOC(=O)c1cnn(-c2cccc(Cl)c2)c1N was read as TSHR agonist inactive, Luciferase inh inactive, ALOX15 inhib inactive, HEK293 cAMP cs inactive, PK Bst inactive and Tau filament bind inactive.
Screening O=C(CSc1nnc(-c2cc3ccccc3cc2O)n1Cc1ccco1)c1ccc(F)cc1 returned Luciferase inh inactive, ALOX15 inhib inconclusive, HEK293 cAMP cs inactive, PK Bst inactive and Tau filament bind inactive.
Screening Cc1ccc(Cn2c(SCC(C)C)nc3c2c(=O)n(C)c(=O)n3C)cc1 returned TSHR agonist inconclusive, Luciferase inh inactive, ALOX15 inhib inactive, HEK293 cAMP cs 25µM, PK Bst inactive and Tau filament bind inactive.
For COCCn1c(C)cc(C(=O)COC(=O)c2n[nH]c3ccccc23)c1C the results were TSHR agonist inactive, Luciferase inh 1.3µM, ALOX15 inhib inactive, HEK293 cAMP cs inactive, PK Bst 1.4 and Tau filament bind inactive.
Screening COc1cc2ccc(=O)oc2c(O)c1O returned TSHR agonist inactive, Luciferase inh inactive[11.4 µM], ALOX15 inhib 13µM!, HEK293 cAMP cs inactive and Tau filament bind inconclusive.
`COc1cc(C(C)=O)ccc1OCC(=O)c1cc(C)n(C2CC2)c1C` gave TSHR agonist inactive, Luciferase inh inactive, ALOX15 inhib inactive, HEK293 cAMP cs inactive, PK Bst inactive and Tau filament bind inactive.
C[N+]1([C@H](CO)Cc2c[nH]c3ccccc23)Cc2ccccc2C1 was read as TSHR agonist inactive[11.4 µM], Luciferase inh inactive[11.4 µM], ALOX15 inhib inactive[11.4 µM], HEK293 cAMP cs inactive[11.4 µM] and Tau filament bind inactive[11.4 µM].
Screening CN1C2CC(OC(=O)C(CO)c3ccccc3)C[C@@H]1[C@H]1OC21 (stereo partly drawn) returned ALOX15 inhib inactive.
Screening O=C(CN(Cc1ccco1)C(=O)CNS(=O)(=O)c1ccc(F)cc1)NCCc1ccccc1 returned TSHR agonist inactive, Luciferase inh inactive, ALOX15 inhib inactive, HEK293 cAMP cs inactive, PK Bst inactive and Tau filament bind inactive.
O=C1[C@H]2[C@H]3[C@H](O)[C@H](O)C/C(=N/OCc4ccccc4)[C@@H]3CC[C@@H]2C(=O)N1C1CCCCC1 was read as TSHR agonist inactive[11.4 µM], Luciferase inh inactive[11.4 µM], ALOX15 inhib inactive[11.4 µM] and HEK293 cAMP cs inactive[11.4 µM].
Clc1ccc(-c2nn3c(-c4ccccc4)nnc3s2)cc1 was read as TSHR agonist inconclusive, Luciferase inh inactive, ALOX15 inhib inactive, HEK293 cAMP cs inconclusive, PK Bst inactive and Tau filament bind inactive.
For COC(=O)[C@@]1(Cc2ccccc2)[C@H]2c3cc(C(=O)N(C)C)n(CCF)c3C[C@H]2CN1C(=O)c1ccccc1 the results were TSHR agonist inconclusive, HEK293 cAMP cs 25.1µM and Tau filament bind inactive.
Cc1ccc(CNC(=O)Nc2ccccc2)cc1 was read as TSHR agonist inactive, Luciferase inh 13µM, ALOX15 inhib inactive, HEK293 cAMP cs inactive and Tau filament bind inactive.
Screening CCOC(=O)c1c(C)c(C(=O)Nc2ccc3c(c2)OCO3)c(C)n1C returned TSHR agonist inactive[11.4 µM], Luciferase inh inactive, ALOX15 inhib inactive, HEK293 cAMP cs inactive, PK Bst inactive and Tau filament bind inactive.
Cc1cc(N=Cc2c(O)ccc3ccccc23)no1 was read as TSHR agonist inactive, Luciferase inh inactive, ALOX15 inhib inactive, HEK293 cAMP cs inactive and Tau filament bind inactive.
COc1ccccc1NC(=O)N1CCN(c2cccc(C(F)(F)F)c2)CC1 was read as TSHR agonist inconclusive, Luciferase inh inactive, ALOX15 inhib 40µM, HEK293 cAMP cs inconclusive and Tau filament bind inactive.
`CC(C(=O)Nc1ccccc1-c1ccccc1)N1CCN(C(=O)c2ccco2)CC1` (stereo not drawn) gave Luciferase inh inactive, ALOX15 inhib inactive, HEK293 cAMP cs inactive, PK Bst inactive and Tau filament bind inactive.
`FC(F)(F)c1cc(CO[C@H]2CCCN[C@H]2c2ccccc2)cc(C(F)(F)F)c1` gave TSHR agonist inconclusive, Luciferase inh inactive, ALOX15 inhib inactive, HEK293 cAMP cs 20µM and Tau filament bind inconclusive.
For Cc1ccc(S(=O)(=O)c2c(N)n(/N=C/c3ccco3)c3nc4ccccc4nc23)cc1C the results were TSHR agonist inactive, Luciferase inh inactive, ALOX15 inhib inconclusive, HEK293 cAMP cs inactive, PK Bst inactive and Tau filament bind 16µM.
`COc1cc(C2Nc3cccc4cccc(c34)N2)ccc1OC(C)=O` gave TSHR agonist inconclusive, Luciferase inh inactive, ALOX15 inhib inactive, HEK293 cAMP cs 1.3µM, PK Bst inactive and Tau filament bind inactive.
CCOC(=O)c1cc2c3ccccc3n(CC)c2nc1N was read as TSHR agonist inconclusive, Luciferase inh inactive, ALOX15 inhib inconclusive, HEK293 cAMP cs inconclusive and Tau filament bind inactive.
For Cn1c(/N=C/c2ccc3c(c2)OCO3)nc2ccccc21 the results were TSHR agonist inactive, Luciferase inh 2.5µM, ALOX15 inhib inactive, HEK293 cAMP cs inactive and Tau filament bind inactive.
For C=CCn1c(SCC(=O)NCc2ccc3c(c2)OCO3)nnc1C1COc2ccccc2O1 (stereo not drawn) the results were TSHR agonist inactive, Luciferase inh inactive, ALOX15 inhib inactive, HEK293 cAMP cs inactive, PK Bst inactive and Tau filament bind inactive.
Screening O=C(NCCc1ccccc1)c1cnn2c(C(F)F)cc(C3CC3)nc12 returned TSHR agonist inconclusive, Luciferase inh inactive, ALOX15 inhib inactive, HEK293 cAMP cs inconclusive, PK Bst inactive and Tau filament bind inactive.
